Assay results taken from PubChem BioAssay (NCI).
Compounds without any hit were thinned out: in the full panel of roughly 79,000, 15% have a hit. Cut-off read from the data, not from the text of the source: active = growth inhibition above about 70%; inactive = the rest.

Assays:
[1] = NCI Yeast Anticancer Drug Screen. Data for the rad50 strain (AID 155);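 note: 0% = growth of vehicle-only cultures of the same strain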; conditions: S. cerevisiae rad50 strain growth inhibition; at 50.0 µM; active compounds read high
Method in brief: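 Genetically altered yeast (DNA repair pathway); compound treatment; growth inhibition vs vehicle ctrl.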

[2] = NCI Yeast Anticancer Drug Screen. Data for the mec2-1 strain (AID 157); conditions: S. cerevisiae mec2-1 strain, at 50.0 µM, active compounds read high
Method in brief: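 Using mec2-1 yeast: add compound, measure growth, express inhibition versus vehicle-treated cultures.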

[3] = NCI Yeast Anticancer Drug Screen. Data for the sgs1 mgt1 strain (AID 161);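 note: 0% = growth of cultures given vehicle only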; conditions: S. cerevisiae sgs1 mgt1 strain, at 50.0 µM, active compounds read high
Method in brief: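 This yeast growth screen uses a strain with defined DNA-repair lesions; compound-treated growth is compared with vehicle-treated growth.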

[4] = NCI Yeast Anticancer Drug Screen. Data for the cln2 rad14 strain (AID 165);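 note: 0% = growth equal to vehicle treated cultures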; conditions: S. cerevisiae cln2 rad14 strain, at 50.0 µM, active compounds read high
Method in brief: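 Yeast strain cln2 rad14, bearing defects in cell cycle control and DNA repair, serves as the test system; values reflect growth inhibition compared with vehicle.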

[5] = NCI Yeast Anticancer Drug Screen. Data for the mlh1 rad18 strain (AID 175); conditions: S. cerevisiae mlh1 rad18 strain growth inhibition; at 50.0 µM; active compounds read high
Method in brief: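 Steps: expose repair-defective yeast to compound; measure growth; express inhibition against vehicle-treated controls.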

[6] = NCI Yeast Anticancer Drug Screen. Data for the bub3 strain (AID 167); conditions: S. cerevisiae bub3 mutant strain, at 50.0 µM, active compounds read high
Method in brief: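 Yeast carrying a defined mutation is treated with each compound, and growth is compared with that of vehicle-exposed cells to give inhibition.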

Measured: growth inhibition

O=C(CCc1cc(O)cc(O)c1)NCCc1cc(OCc2ccccc2)cc(OCc2ccccc2)c1
inactive: [1] 28.7% | [2] 24.7% | [3] 45% | [4] 33.2% | [5] -42.6%

NS(=O)(=O)c1ccc(C(=O)O)s1
inactive: [1] -12.1% | [2] -11.2% | [3] -10.3% | [4] -11% | [5] -18.1%

Cc1cc2c(c(C)c1O)C(C)(C)CN2C(=O)C(C)(C)C
inactive: [1] -12.2% | [2] -53% | [3] 2.55% | [4] -8.85% | [5] -10.9%

COc1cc(C)c(/C=C/C(=O)N2C(=O)OC[C@@H]2c2ccccc2)c(C)c1
inactive: [1] 4.35% | [2] -8.75% | [3] 21.1% | [4] 26.9% | [5] 18.2%

O=C(O)CC(CSCP(=O)(O)O)C(=O)O (stereo unspecified)
inactive: [1] 6.95% | [2] 1.55% | [3] 3.05% | [4] -7.85% | [5] 15.7%

COc1ccccc1NC(=S)N1CCC(CCCC2CCN(C(=S)Nc3ccccc3OC)CC2)CC1
inactive: [1] -30.3% | [2] -22.9% | [3] -9.75% | [4] -11.8% | [5] -13.2%

COc1ccc(C(=O)OCc2ccccc2CN2CCCCC2)cc1
inactive: [1] -4.75% | [2] -7.25% | [3] 11.4% | [4] -16.3% | [5] -5.6%

COc1ccc2c(c1)[n+]([O-])c(/C(C)=N/NC(=O)c1ccccc1O)c(C)[n+]2[O-]
inactive: [1] 16.2% | [2] -3.9% | [3] 9.45% | [4] -106% | [5] 0.7%

C=CC1(c2ccc3ccccc3c2)OCC(CC)(CC)CO1
inactive: [1] -18.1% | [2] 7.15% | [3] -3.6% | [4] -4.7% | [5] 21.5%

CN1CCC(c2ccccc2)(c2ccccc2)OC1
inactive: [1] 3.7% | [2] 6.85% | [3] 6.9% | [4] -8.45% | [5] 5.15%

CC1CCC2OC23C(=O)C2OC2C(C(C)(C)O)C13C (stereo unspecified)
inactive: [1] -3.25% | [2] -2.35% | [3] -10.7% | [4] 2.5% | [5] 12.8%

O=C(NCc1ccc2ccc3cccnc3c2n1)c1ccc[n+](Cc2ccccc2)c1
inactive: [1] -6.1% | [2] -11.6% | [3] 5.65% | [4] 3.5% | [5] 1.75%

CCN(CC)C(=O)Nc1cccc(O)c1
inactive: [1] -6.55% | [2] 6.65% | [3] -2.6% | [4] -28.7% | [5] 5.65%

CC1=CC2N(C=C1)C(c1cccc([N+](=O)[O-])c1)=NON2c1cc(C)ccn1 (stereo unspecified)
inactive: [1] 7.05% | [2] 0.95% | [3] 6.85% | [4] 13.6% | [5] 23.9%

COC(=O)c1c(C)oc(C)c1-c1ccc(OCc2ccccc2)c(OC)c1
inactive: [1] 8.7% | [2] -12.8% | [3] -35.8% | [4] 7.6% | [5] 2.7%

CCC(SC)C(=O)c1ccccc1 (stereo unspecified)
inactive: [1] -7.55% | [2] -11.6% | [3] 0.5% | [4] -12.4% | [5] -12.8%

CCC(CCc1ccc(OC)c(OC)c1)C(=O)O (stereo unspecified)
inactive: [1] 1.8% | [2] 12.2% | [3] 14.2% | [4] -9.85% | [6] 29.4% | [5] 9.15%

CC(=O)OCC(=O)[C@H]1CC[C@@H]2[C@]1(C)CC=C1[C@]23C=C[C@]2(C[C@@H](OC(C)=O)CC[C@]12C)C1C(=O)OC(=O)C13 (stereo partly specified)
inactive: [1] -9.65% | [2] 3.4% | [3] -0.6% | [4] -8.35% | [5] 26.9%

COc1ccc2c(c1)C[N+](C)(C)[B-]O2
inactive: [1] -1.6% | [2] -1.55% | [3] 5.45% | [4] -8.65% | [5] 6.75%

COC(=O)C1=C(C(=O)OC)C2(CCCCCC2=O)OC1=O (stereo unspecified)
inactive: [1] -0.65% | [2] 5.45% | [3] -12.8% | [4] 8.9% | [5] -8.25%

O=C(c1ccccc1)c1ccc2[nH]ccc(=O)c2c1
inactive: [1] -4.7% | [2] 0.5% | [3] -3.7% | [4] -31.1% | [5] 4.3%

O=S(=O)(c1ccc(N=Cc2cccs2)cc1)c1ccc(N=Cc2cccs2)cc1
inactive: [1] -13.2% | [2] -22.1% | [3] -10.1% | [4] 10.7% | [5] -13.8%

COc1cc(CN2CCN(CCO)CC2)c(O)c(CN2CCN(CCO)CC2)c1
inactive: [1] -2% | [2] 1.55% | [3] -23.4% | [4] -6.9% | [5] 6.9%
